An excerpt weighted towards active compounds, which were near 8.9% of everything screened.
HPGD inh – HPGD (human) dehydrogenase inhibition. purified HPGD, NADH fluorescence kinetic, PGE2 substrate. AID 894. P15428. Potency, µM, without a hit: at the highest dose activity change, negative = inhibition, actives largely listed as inhibitors. 4.3% of 150,000 active; active = well fitted inhibition curve with a large enough effect, not every such curve was filed as active; inconclusive = small, poorly fitted or top-dose-only effect, or another doubt; inactive = no such curve, though single readings can be large or run the other way; note: potency is the fitted concentration of half-maximal effect
Target sequence (P15428 whole entry, looked up): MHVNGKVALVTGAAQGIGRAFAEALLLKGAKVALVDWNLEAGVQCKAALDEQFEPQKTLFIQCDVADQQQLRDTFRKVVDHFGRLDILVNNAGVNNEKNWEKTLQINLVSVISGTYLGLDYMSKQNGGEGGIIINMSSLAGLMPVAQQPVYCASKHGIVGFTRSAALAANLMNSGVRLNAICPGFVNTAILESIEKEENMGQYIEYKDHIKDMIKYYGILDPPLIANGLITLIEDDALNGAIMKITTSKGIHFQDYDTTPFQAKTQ
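NADH formation kinetics: reaction with 30 uM PGE2 and 1 mM NAD+ (final), 20 nM enzyme, Tris-HCl pH 8 with Tween 20, after 15 min compound preincubation at room temperature. Fluorescence change, last versus first of five reads.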
12-hLO inh – inhibitors of human 12-lipoxygenase (ALOX12); P18054; purified 12-hLO, xylenol orange hydroperoxide absorbance; Potency, µM (series often up to 57.1 µM), without a hit: at the highest dose activity change, negative = inhibition, actives largely listed as inhibitors; 0.12% of 150,000 active; note: potency is the fitted concentration of half-maximal effect; nearly all actives have a fitted effect of over 55% in size
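Lipoxygenase turnover measured by absorbance at 573 and 405 nm after Fe-XO development. Human 12hLO 150 nM, arachidonate 40 uM, pH 7.0 Hepes buffer with detergent; 15 min compound preincubation, 30 min reaction.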
NPSR antagonist – antagonists of human neuropeptide S receptor cAMP signaling | CHO-NPSR cells, cAMP TR-FRET, antagonist mode | 1% of 220,000 active | Q6W5P4 | Potency, µM (titrated, usually from 38.3 µM), for the others: top-dose activity change, negative = inhibition, usual class: inhibitors; note: potency is the fitted concentration of half-maximal effect; nearly all actives have a fitted effect of over 50% in size
Target sequence (Q6W5P4 whole entry, looked up): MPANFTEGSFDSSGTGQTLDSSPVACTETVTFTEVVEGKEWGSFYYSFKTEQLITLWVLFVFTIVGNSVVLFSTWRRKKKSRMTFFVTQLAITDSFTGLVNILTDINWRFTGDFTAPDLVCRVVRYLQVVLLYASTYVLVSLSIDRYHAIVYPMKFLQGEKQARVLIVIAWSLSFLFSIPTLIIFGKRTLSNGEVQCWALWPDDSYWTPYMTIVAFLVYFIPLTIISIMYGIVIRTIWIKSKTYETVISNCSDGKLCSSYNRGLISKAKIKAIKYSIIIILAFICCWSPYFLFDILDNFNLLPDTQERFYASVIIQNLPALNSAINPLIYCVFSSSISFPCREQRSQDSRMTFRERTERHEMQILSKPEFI
IMPase cell inh – IMPase inhibition in cells. P97697. CHO-M1 cells, IP1 accumulation, HTRF TR-FRET ratio. inhibition (IP1 accumulation), % at 46.1 µM. 120,000 tested, under 10 active; active = well fitted curve in the direction sought with a large enough effect in the signal ratio, not every such curve was filed as active; inconclusive = small, poorly fitted or top-dose-only effect, or a change in a side signal; inactive = no such curve, though single readings can be large or run the other way; the % refers to the signal ratio;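 note: cells stimulated with carbachol in lithium chloride buffer; plate controls were DMSO basal wells for no effect and reference inhibitor wells for full effect; higher means more IMPase inhibition seen as more IP1 and lower FRET ratio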
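Carbachol-driven Gq signalling in CHO-M1 cells (2000/well) generates IP1. Compounds that block IMPase raise IP1 and so reduce the FRET signal from Eu-anti-IP1 and d2-IP1 after a 10 min room-temperature lysis.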
ALDH1A1 inh – blocks purified human ALDH1A1 activity; AID 1030; Purified ALDH1A1, NADH fluorescence, propionaldehyde substrate; 7.3% of 220,000 active; Potency, µM (titrated, usually from 75.3 µM), inactives show at the top dose activity, negative = inhibition, actives largely listed as inhibitors; active = well fitted inhibition curve with a large enough effect, not every such curve was filed as active; inconclusive = small, poorly fitted or top-dose-only effect, or another doubt; inactive = no such curve, though single readings can be large or run the other way;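 note: potency is the fitted concentration of half-maximal effect; plate controls were no enzyme wells and a reference inhibitor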
IMPase Li cell – membrane-permeable IMPase blocker, potentiated with lithium | AID 1457 | CHO-M1 cells, IP1 TR-FRET (IP-One), carbachol + lithium | 0.35% of 210,000 active | Potency, µM (top dose mostly 59.4 µM), for the others: at the top dose activity, negative = IMPase inhibition, hits mostly inhibitors;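 note: IP1 builds up when IMPase is blocked and the TR-FRET signal falls; potency is the fitted concentration of half-maximal effect; plate controls were basal vehicle for no effect and high inhibitor control for full effect; nearly all actives have a fitted effect of over 50% in size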
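Steps: plate 2000 CHO-M1 cells per well and culture 16–30 h; add compound and lithium; incubate 30 min, 37C; add d2-IP1 tracer and Eu cryptate anti-IP1 antibody in lysis buffer; read after 10 min at room temperature.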
The depositor's hits bear a star; [ ] = dose if it differs, or a comment. Unless noted, calls come from the whole dose curve; as a rule, active = well fitted curve in the direction sought with a large enough effect; inconclusive = small, poorly fitted or top-dose-only effect, or another doubt; inactive = no such curve, though single readings can be large; an effect the other way counts as inactive or inconclusive. Unless noted, % is set by controls: 0 for no effect and ±100 for the full control effect.

`N=c1c2c(-c3ccccc3)c(-c3ccccc3)n(Cc3ccco3)c2ncn1CCCn1ccnc1` gave HPGD inh 6.5%, 12-hLO inh 2.0%, NPSR antagonist -16.6%, ALDH1A1 inh 3.8% and IMPase Li cell 19.2%.
Screening O=C(O)CC(C(=O)NCc1ccccc1)C1CCCO1 (centres undefined) returned HPGD inh -14.9%, 12-hLO inh -2.5%, NPSR antagonist 9.3%[46.1 µM], IMPase cell inh 7.5, ALDH1A1 inh 5.9% and IMPase Li cell -0.7%[38.3 µM].
COc1cccc(Nc2ccc(C(=O)O)cc2[N+](=O)[O-])c1 was read as HPGD inh 28.2µM*, 12-hLO inh -2.6%, NPSR antagonist -1.2%[46.1 µM], IMPase cell inh 9.9, ALDH1A1 inh -8.9% and IMPase Li cell -3.3%.
COc1ccc(CC(=O)c2ccc(O)cc2O)cc1 was read as HPGD inh 25.1µM*, 12-hLO inh -25.9%, NPSR antagonist -38.5%, ALDH1A1 inh inconclusive and IMPase Li cell 18.7%.
For CCN(CC)S(=O)(=O)c1ccc(OC)c(NC(=O)c2cccc(C)c2[N+](=O)[O-])c1 the results were NPSR antagonist -22.6%, ALDH1A1 inh 5.62µM* and IMPase Li cell 4.2%.
`Cc1ccc(CNC(=O)CCC2CCCN(C(=O)c3ccc4c(c3)OCO4)C2)o1` (centres undefined) gave NPSR antagonist 2.8%, ALDH1A1 inh 15.8µM* and IMPase Li cell -6.6%.
For CC(NC(=O)COc1ccc(Br)cc1)C(=O)O (centres undefined) the results were HPGD inh -14.8%, 12-hLO inh 2.2%, NPSR antagonist -3.6%[46.1 µM], IMPase cell inh -11.2, ALDH1A1 inh 10µM* and IMPase Li cell 5.8%[38.3 µM].
`CCOC(=O)C1CCCN(Cc2ccc(OC)cc2OC)C1` (centres undefined) gave HPGD inh 6.7%, 12-hLO inh -3.5%, NPSR antagonist 9.8%[46.1 µM], IMPase cell inh 1.7, ALDH1A1 inh 5.1% and IMPase Li cell 5.3%[38.3 µM].
CCOc1cc(OCC)cc(C(=O)Nc2cccc(-c3nc4ccccc4[nH]3)c2)c1 was read as IMPase cell inh 4.3.
Screening O=C(Nc1ccc(F)cc1F)c1ccccc1-c1ccccc1 returned 12-hLO inh -0.7%, NPSR antagonist -7.3%[46.1 µM], IMPase cell inh -2.9 and ALDH1A1 inh 5.8%.
COc1cc(NC(=O)COC(=O)CNC(=O)c2ccc(C)cc2)c(C)cc1[N+](=O)[O-] was read as HPGD inh -18.0%, 12-hLO inh -4.9%, NPSR antagonist inconclusive, IMPase cell inh 3.1, ALDH1A1 inh -8.4% and IMPase Li cell -11.7%.
COc1ccc(Nc2cc(C)nc(N)n2)cc1 was read as NPSR antagonist 16.9%.
Screening CC(C)CC(=O)N1CCN(S(=O)(=O)c2ccc(Cl)cc2)CC1 returned NPSR antagonist -9.9%, ALDH1A1 inh 6.3% and IMPase Li cell 1.2%.
Screening C/C(=N/NC(=O)CNc1ccc(C)cc1)c1ccc(Br)s1 returned HPGD inh -18.7%, 12-hLO inh -2.9%, NPSR antagonist inconclusive, IMPase cell inh 3.2, ALDH1A1 inh 14.1µM* and IMPase Li cell 40.5%[38.3 µM].
Screening O=C(NN=C1CCCC1)c1[nH]c2ccc(Br)cc2c1-c1ccccc1 returned NPSR antagonist inconclusive and ALDH1A1 inh 17.8µM*.
Screening O=C1CC(c2ccccc2Cl)=NN(c2ncnc3ccccc23)C1=O returned NPSR antagonist -30.6%, ALDH1A1 inh 0.631µM* and IMPase Li cell 17.6%.
Screening C[C@H](O)[C@H](O)[C@@H]1CNc2nc(N)[nH]c(=O)c2N1 returned 12-hLO inh -7.4% and IMPase cell inh 0.2.
For CCCCN1C(=O)/C(=C(/C#N)C(=O)N2CCCC2)c2ccccc21 the results were NPSR antagonist 8.8%.
Screening Cc1nc2ccccc2nc(C)c1=NO returned HPGD inh -23.9%, 12-hLO inh -0.8%, NPSR antagonist -8.0%[46.1 µM], IMPase cell inh 7.9, ALDH1A1 inh 22.4µM* and IMPase Li cell 7.5%[38.3 µM].
For CC(C)C(OC(=O)c1nsc(Cl)c1Cl)C(=O)NCc1ccc2c(c1)OCO2 (centres undefined) the results were HPGD inh 2.24µM*, 12-hLO inh -0.6%, NPSR antagonist -15.5%[46.1 µM], IMPase cell inh -1.1, ALDH1A1 inh -5.3% and IMPase Li cell 0.5%[38.3 µM].
`C=CCc1ccc(OCC(O)COCC)c(OC)c1` (centres undefined) gave HPGD inh 0.1%, 12-hLO inh -0.1%, NPSR antagonist -0.2%[46.1 µM], IMPase cell inh -7.9, ALDH1A1 inh 28.2µM* and IMPase Li cell 19.9%[38.3 µM].
`CN(C)c1cccc(C(=O)NCC2CCCO2)c1` (centres undefined) gave HPGD inh -16.2%, 12-hLO inh 0.2%, NPSR antagonist -9.1%[46.1 µM], IMPase cell inh 10.6, ALDH1A1 inh inconclusive and IMPase Li cell 23.2%[38.3 µM].
Oc1ccc(NCc2ccc(OCc3ccccc3)cc2)cc1 was read as IMPase cell inh 17.3.
For CCc1nnc(NC(=O)CSc2nnc(C3CCCCC3)n2-c2cccc(Cl)c2)s1 the results were HPGD inh 5.1%, 12-hLO inh -3.1%, NPSR antagonist -15.4%[46.1 µM], ALDH1A1 inh 0.5% and IMPase Li cell -3.0%.
`CC1(C)OC(=O)C(=CNCC(O)c2ccccc2)C(=O)O1` (centres undefined) gave HPGD inh -18.3%, 12-hLO inh 3.8%, NPSR antagonist 2.4%[46.1 µM], IMPase cell inh 2.6, ALDH1A1 inh 11.2µM* and IMPase Li cell -17.8%[38.3 µM].
For Cc1nc2ccc(NC(=O)CCS(=O)(=O)c3ccccc3)cc2s1 the results were HPGD inh -14.8%, 12-hLO inh -2.2%, NPSR antagonist 23.0%, ALDH1A1 inh -8.5% and IMPase Li cell -12.5%.
`Cc1ccc(S(=O)(=O)NCCCC(=O)O)cc1` gave NPSR antagonist 1.5%, ALDH1A1 inh 1.4% and IMPase Li cell 2.6%.
Screening CC1CCCCC1NC(=O)CCCn1c(=S)[nH]c2ccccc2c1=O (centres undefined) returned NPSR antagonist 0.5%, ALDH1A1 inh 2.2% and IMPase Li cell -0.3%.
`CCC(=O)NC(=S)NNC(=O)c1ccc(OC)cc1` gave HPGD inh -28.6%, 12-hLO inh -26.3%, NPSR antagonist 1.2%[46.1 µM], IMPase cell inh 8.8, ALDH1A1 inh 39.8µM* and IMPase Li cell -9.5%[38.3 µM].
Cc1cc(NC(=O)CN2CCN(Cc3ccccc3)CC2)nc2c1c(=O)oc1ccccc12 was read as NPSR antagonist -1.2%, ALDH1A1 inh 3.55µM* and IMPase Li cell 14.9%.

Compound activity (PubChem)
